Screens from PubChem.
This is a sample that favours compounds with a hit; in the whole collection about 2.9% have one here.
ERa coact pot = ER-alpha (human) coactivator binding potentiation; coactivator binding (% of control), % at 25.6 µM; TR-FRET ERalpha-LBD/SRC-Cy5 coactivator binding, 2 h; 100 = basal binding, no effect; P03372; hit rate 1.3% among 86,000; in the data active = activity above about 200%;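 note: binding measured in presence of low estradiol as agonist stimulus; 0% = peptide alone without receptor and 100% = receptor with peptide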
ERa coact inh = blocks coactivator binding to human estrogen receptor alpha | inhibition, % at 25.6 µM | TR-FRET ER-alpha LBD / SRC-1 peptide, estradiol-bound | hit rate 1.7% among 86,000; in the data active = inhibition above about 50%;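 note: 0% = receptor plus peptide control and 100% = peptide only without receptor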
ERb SRC1 inh = ER-beta (human) coactivator binding inhibition; Q92731; TR-FRET ER-beta LBD / SRC1-Cy5 peptide binding; receptor agonist-loaded with 1 µM estradiol; inhibition, % at 25.6 µM; hit rate 1.3% among 86,000;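 active = compounds whose percent inhibition of the receptor-coactivator binding signal exceeds about 50% in the single-dose screen, limit read from the data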;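 note: 0% = receptor plus peptide wells without compound and 100% = peptide-only wells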
Target sequence (Q92731 whole entry, looked up, the tested form may be a part): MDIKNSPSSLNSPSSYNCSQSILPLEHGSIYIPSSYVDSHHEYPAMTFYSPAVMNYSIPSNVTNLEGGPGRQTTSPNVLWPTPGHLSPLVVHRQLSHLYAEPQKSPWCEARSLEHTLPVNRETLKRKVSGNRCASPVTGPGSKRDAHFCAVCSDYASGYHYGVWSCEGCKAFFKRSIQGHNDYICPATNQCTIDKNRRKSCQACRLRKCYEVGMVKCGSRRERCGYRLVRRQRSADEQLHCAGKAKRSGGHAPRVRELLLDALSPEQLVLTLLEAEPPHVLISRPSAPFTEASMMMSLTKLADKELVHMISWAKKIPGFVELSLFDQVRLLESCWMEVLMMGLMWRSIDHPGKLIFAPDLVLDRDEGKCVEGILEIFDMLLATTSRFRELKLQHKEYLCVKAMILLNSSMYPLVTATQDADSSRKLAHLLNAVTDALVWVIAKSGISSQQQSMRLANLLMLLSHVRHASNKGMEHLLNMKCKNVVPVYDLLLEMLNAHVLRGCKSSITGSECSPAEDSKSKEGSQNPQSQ
Smad3 inh = blocks human Smad3 binding to FoxH1 peptide | P84022 | TR-FRET Smad3/Dy647-FoxH1 peptide binding, europium anti-His | inhibition, % at 25 µM | hit rate 0.29% among 88,000 | AID 630;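 active = compounds that reduce the energy-transfer binding signal between the protein and its labelled peptide by more than half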;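 note: 0% = Smad3 plus labelled peptide maximal FRET and 100% = peptide-only background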
HePTP inhibitor = human HePTP phosphatase inhibition; P35236; recombinant HePTP phosphatase activity, OD absorbance; hit rate 0.64% among 110,000; inhibition, % at 20 µM; in the data active = inhibition above about 50%;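 note: plate controls were vehicle for no effect and reference inhibitor for full effect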
Candida biofilm = kills Candida albicans biofilms; AID 834; inhibition, % at 6 µM; C. albicans biofilm + clotrimazole, Alamar Blue; hit rate 0.14% among 85,000;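 active = inhibition above 20%; inactive = inhibition below 20%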;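 note: preformed 24 hr biofilms exposed to compound for 48 hr; 0% = biofilm without compound and 100% = blank killed by clotrimazole plus chlorhexidine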
The depositor's hits bear a star; . = no result given; [ ] = another dose, or the depositor's remark.

SMILES | ERa coact pot | ERa coact inh | ERb SRC1 inh | Smad3 inh | HePTP inhibitor | Candida biofilm
O=C(/C=C/c1ccc(Cl)cc1Cl)Nc1ccc2c(c1)OCO2 | . | . | . | . | 9 | .
O=C(NCCc1ccccc1)C1CCN(S(=O)(=O)N2CCCC2)CC1 | 113 | 0 | 4 | 4 | -5 | -4
CCCCn1c(SCC(=O)Nc2cc(NC(=O)c3ccco3)ccc2C)nc2ccccc2c1=O | 122 | 75*[fluorescence artefact?] | 58*[fluorescence artefact?] | -12 | 8 | 2
COc1cc(NC(=O)c2ccc3c(c2)C(=O)N(c2ccccc2OC)C3=O)c(C(=O)O)cc1OC | . | . | . | . | 0 | .
Cc1cccc(-n2c(SCc3cc(=O)n4c(C)cccc4n3)nc3[nH]ncc3c2=O)c1 | 82 | -6 | 53* | 9 | . | -3
Cc1nc(CSc2nc3[nH]ncc3c(=O)n2-c2ccccc2)cs1 | 87 | 1 | 15 | -14 | 9 | 8
O=C1NN(c2cccc(Cl)c2)C(=O)/C1=C\c1ccc(-c2cccc(C(=O)O)c2)o1 | . | . | . | . | 102* | .
Cc1ccc2c(c1)c(N=Nc1nnc3c(n1)[nH]c1ccccc13)c(O)n2C | . | . | . | . | 87* | .
Cc1cc(C)c2nc(-c3ccccn3)cc(C(=O)NCc3ccco3)c2c1 | 83 | 66* | 63*[fluorescence artefact?] | 6 | 11 | 3
O=C(COc1ccc(F)c(Cl)c1)c1ccc[nH]1 | 40 | 66*[fluorescence artefact?] | 45 | 8 | 6 | 3
Cc1cccc(OCC(=O)Nc2cccnc2)c1 | . | . | . | . | 4 | .
O=C1CSC(=O)N1CNc1cccc2ccccc12 | . | . | . | . | 1 | .
CCCC(=O)NC(C)c1nc2ccccc2n1CC (stereo not drawn) | 98 | 82*[fluorescence artefact?] | -11 | 7 | -2 | 10
O=c1[nH]c2cc3c(cc2cc1C(c1nnnn1C1CCCC1)N1CCSCC1)OCCO3 (stereo not drawn) | 215*[fluorescence artefact?] | 20 | 10 | 15 | 6 | 4
Cc1ccc(C(=O)/C=C/c2ccccc2[N+](=O)[O-])cc1 | . | . | . | . | 6 | .
O=c1c2ccccc2sc2nc(C3CCCCC3)n(Cc3ccco3)c(=O)c12 | 222* | 46 | 38 | -5 | 10 | 15
Cc1ccccc1OCC(=O)Nc1ccc2c3c(cccc13)CC2 | . | . | . | . | 4 | .
CC(=O)Nc1ccc(NS(=O)(=O)c2cccc3c2C(=O)c2ccccc2C3=O)cc1 | . | . | . | . | 102* | .
Cc1ccc(OCCNc2cc(N3CCN(C)CC3)ccc2[N+](=O)[O-])cc1C | . | . | . | . | -5 | .
O=C(CSc1nc(Nc2ccccc2)nc(N2CCOCC2)n1)N1CCc2ccccc21 | 209* | 19 | 4 | 2 | 8 | 2
CCc1ccccc1NC(=O)CSc1nc2c(c(-c3ccco3)c1C#N)CCCC2 | 301*[fluorescence artefact?] | 10 | 11 | -14 | 8 | -4
CC1(C)Cc2ccccc2-c2nnc(SCC(=O)N3CCc4ccccc43)n21 | 293*[fluorescence artefact?] | 43 | 33 | -11 | 1 | 5
CN1CCN(C2=NC(=O)/C(=C/c3ccc([N+](=O)[O-])cc3)S2)CC1 | . | . | . | . | 0 | .
NS(=O)(=O)c1ccc(N=Nc2c[nH]c(=O)c(O)c2)cc1 | . | . | . | 78* | . | .
CC(C)(C)NC(=O)C1C(C=C(Cl)Cl)C1(C)C (stereo not drawn) | . | . | . | . | -8 | .
SMILES | ERa coact pot | ERa coact inh | ERb SRC1 inh | Smad3 inh | HePTP inhibitor | Candida biofilm
CC1CCc2c(sc(NC(=O)c3ccc(Cl)c(Cl)c3)c2C(N)=O)C1 (stereo not drawn) | . | . | . | . | 105* | .
Cc1ccc(N=C2NC(=O)/C(=C/c3ccccc3F)S2)cc1 | . | . | . | . | 92* | .
O=C(Nc1ccccc1C(=O)NCCCn1ccnc1)c1ccccc1 | 91 | 12 | 21 | 2 | 15 | 9
O=C(/C=C/c1ccc(Cl)cc1Cl)Nc1c(F)c(F)c(F)c(F)c1F | . | . | . | . | 8 | .
O=C(O)c1cc2sccc2s1 | 107 | 1 | 59* | 0 | -4 | 8
O=C(CSc1nc2ccccc2c(=O)[nH]1)c1ccc(O)c(O)c1 | 65 | 59*[fluorescence artefact?] | 66* | 5 | 12 | -2
CN1CCc2c(sc3c2C(=O)NC(c2cn(Cc4ccccc4)c4ccccc24)N3)C1 (stereo not drawn) | 14 | 90*[fluorescence artefact?] | 64*[fluorescence artefact?] | 0 | . | -1
COC(=O)c1ccc(COc2ccc3c(C)c(C)c(=O)oc3c2C)o1 | 444*[fluorescence artefact?] | 7 | 13 | -44 | 8 | 8
COc1ccc(-c2cc3nc(-c4ccccc4)cc(N4CCC5(CC4)OCCO5)n3n2)cc1 | 267*[fluorescence artefact?] | -7 | 21 | 21 | 10 | 6
Cc1ccc(OCC(=O)Nc2ccccc2N2CCOCC2)c(C)c1 | 105 | -5 | -3 | -21 | . | -2
CCN(CC)C(=O)c1sc(NC(=O)c2ccoc2C)c(C(=O)OC)c1C | 91 | -12 | 0 | -4 | 3 | -1
O=C(c1ccc2nc(-c3ccco3)c(-c3ccco3)nc2c1)N1CCN(c2ncccn2)CC1 | 26 | 76*[fluorescence artefact?] | 86*[fluorescence artefact?] | 17 | . | 6
Cc1cccc(OCC(=O)N/N=C/c2ccc([N+](=O)[O-])s2)c1 | . | . | . | . | 8 | .
CC1=C(C(=O)Nc2ccccc2)C(c2ccc(O)c(O)c2)NC(=S)N1 (stereo not drawn) | . | . | . | . | -23 | .
CC(C)(C)c1ccc(OCC(=O)NCc2ccco2)cc1 | 105 | -7 | -3 | -4 | -7 | -4
CCOC(=O)C(C)Oc1cccc2c1ccc1c(-c3ccccc3)cc(=O)oc12 (stereo not drawn) | . | . | . | . | 10 | .
O=C1CC(c2ccc(F)cc2)Cc2nc(NCC3CCCO3)ncc21 (stereo not drawn) | 93 | 60* | -10 | 2 | . | 9
O=C(O)c1cc(-c2cccc([N+](=O)[O-])c2)nc2ccccc12 | . | . | . | . | 2 | .
COc1ccc(-c2n[nH]c(C(F)(F)F)c2-c2cc3ccccc3o2)c(O)c1 | 239* | 1 | 6 | 5 | . | 6
C[C@]12CC[C@@H]3c4ccc(O)cc4[C@@H](O)C[C@H]3[C@@H]1CC[C@@H]2O | 530* | 0 | 12 | -18 | . | 2
Cc1cc(C)c2nc3s/c(=C/c4cccn4-c4ccc([N+](=O)[O-])cc4)c(=O)n3c2c1 | . | . | . | . | 85* | .
CCCC(=O)Nc1cc2nn(-c3ccc(C)cc3)nc2cc1C | . | . | . | . | 1 | .
COc1ccccc1C(=O)N[C@H](C)c1ccccc1 | . | . | . | . | -15 | .
CC1=C(C)[N+](=O)C2(O)CCCCC2(C)N1[O-] (stereo not drawn) | 109 | -8 | -3 | -10 | . | -1
Cc1ccc(NC(=O)COc2ccc(-n3cnnn3)cc2)cc1C | 52 | 74*[fluorescence artefact?] | 69* | 10 | . | 5
Cc1cc(/C=C(\C#N)C(=O)NCC2CCCO2)c(C)n1-c1ccc(Br)cc1 (stereo not drawn) | . | . | . | . | -4 | .
CC1CN(S(=O)(=O)c2ccc3c(c2)C(=O)c2cc(S(=O)(=O)N4CC(C)OC(C)C4)ccc2-3)CC(C)O1 (stereo not drawn) | . | . | . | . | 4 | .
N#CC(C(=O)Nc1ccc(Cl)c(Cl)c1)=C1Nc2ccccc2N1 | 46 | 79*[fluorescence artefact?] | 70*[fluorescence artefact?] | -19 | 8 | 2
Cc1cc(Cl)ccc1OCC(=O)N1CCOCC1 | . | . | . | . | 1 | .
